Source: PubChem BioAssay (National Center for Advancing Translational Sciences (NCATS))
SMN2 splice enh: enhancers of SMN2 splice variant expression. Potency, µM (titrated, usually from 46.1 µM), for the others: at the top dose activity change, positive = activation, actives largely listed as activators. HEK293 SMN2-luciferase splicing reporter, luminescence, 30-36 h. 210,000 compounds, 2.8% hits; also: % of control where 0% means no effect; nearly all actives have a fitted effect of over 55% in size
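HEK293 cells carry an SMN2 […]–luciferase reporter in which exon 7 inclusion puts luciferase in frame. Cells were plated 10-12 h before compound addition, then incubated 30-36 h at 37C. ONE-Glo luminescence was read; sodium butyrate at 4.5 mM final served as control.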
FLuc counter: inhibits or activates purified firefly luciferase, miR-21 counter-screen | AID 588342 | Potency, µM (top dose mostly 57.5 µM), inactives show top-dose activity change, negative = inhibition, most hits filed as inhibitors | P08659 | 360,000 compounds, 6.9% hits | purified FLuc, Km substrates, luminescence inhibition;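 also: plate controls were vehicle for no effect and reference inhibitor for full effect; nearly all actives have a fitted effect of over 55% in size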
Target sequence (P08659 whole entry, looked up): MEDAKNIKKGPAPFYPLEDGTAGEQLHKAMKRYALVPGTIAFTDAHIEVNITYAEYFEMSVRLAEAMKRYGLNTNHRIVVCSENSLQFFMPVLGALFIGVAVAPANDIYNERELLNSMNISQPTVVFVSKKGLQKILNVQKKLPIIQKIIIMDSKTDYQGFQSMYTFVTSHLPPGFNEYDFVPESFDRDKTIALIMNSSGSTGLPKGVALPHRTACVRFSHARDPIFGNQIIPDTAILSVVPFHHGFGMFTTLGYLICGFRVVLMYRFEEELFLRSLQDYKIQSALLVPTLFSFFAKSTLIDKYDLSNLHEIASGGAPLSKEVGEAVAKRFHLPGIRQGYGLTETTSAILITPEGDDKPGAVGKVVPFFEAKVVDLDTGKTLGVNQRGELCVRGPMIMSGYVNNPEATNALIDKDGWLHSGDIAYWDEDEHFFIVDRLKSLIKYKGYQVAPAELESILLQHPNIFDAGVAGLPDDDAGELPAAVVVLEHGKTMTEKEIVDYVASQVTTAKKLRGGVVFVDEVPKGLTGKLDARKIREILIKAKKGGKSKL
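Purified P. pyralis luciferase, 10 nM final, with Km-level 10 uM D-luciferin and 10 uM ATP in 50 mM Tris acetate pH 7.5, 10 mM Mg acetate, 0.01% Tween-20, 0.05% BSA; 6-point qHTS titration about 60 µM downward; luminescence read.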
Luc counter: blocks Kinase-Glo luciferase, a counter-screen artifact. Kinase-Glo luciferase, ATP luminescence, 8 min. Potency, µM (top dose mostly 38.3 µM), inactives show at the highest dose activity change, negative = inhibition, usual class: inhibitors. 200,000 compounds, 0.28% hits. AID 1379; also: % is scaled to controls: 0 for no effect and ±100 for the full control effect; nearly all actives have a fitted effect of over 60% in size
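Compound is pinned into ATP-containing buffer (10 uM ATP, imidazole pH 7.2, 7 mM MgCl2). Kinase-Glo luciferase reagent is then added. Light output is recorded following an 8-min room-temperature incubation.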
NPC1 prom act: activators of NPC1 promoter. Huh7 NPC1 promoter luciferase reporter, 24 h. Potency, µM (titrated, usually from 9.22 µM), inactives show at the highest dose activation, most hits filed as activators. 320,000 compounds, 2.4% hits. AID 485313; also: % of control where 0% means no effect; nearly all actives have a fitted effect of over 60% in size
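Huh7 reporter cells (NPC1 promoter driving luciferase) are dosed with compound for 24 h at 37 °C, 5% CO2; luciferase detection reagent is then added and luminescence measured after 10 min at ambient temperature.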
ELG1 genotox: genotoxicity induction in ELG1-luciferase HEK293T cells. AID 504466. HEK293T ELG1-luciferase reporter, luminescence, 16 h. Potency, µM (top dose mostly 46 µM), without a hit: at the highest dose activity change, positive = activation, actives largely listed as activators. 330,000 compounds, 1.3% hits; also: % of control where 0% means no effect; nearly all actives have a fitted effect of over 60% in size
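Luminescence read-out: rising ELG1-luciferase signal, reflecting elevated ELG1 protein under genetic stress, flags genotoxic compounds. Cells were treated for 16 hr at 37 °C before ONE-Glo detection.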
Rab9 prom act: Rab9 promoter activation; Huh7 Rab9 promoter-luciferase reporter, luminescence, 24 h; Potency, µM (highest dose often 9.22 µM), for the others: at the highest dose activation, negative = inhibition, hits mostly activators; 320,000 compounds, 2.8% hits; also: % of control where 0% means no effect; nearly all actives have a fitted effect of over 60% in size
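Huh7 cells stably carrying a Rab9 promoter-luciferase reporter, 1500 cells per well in OP-MEM I with 10% FBS, treated with compound 24 hours at 37C. Luciferase activity read by luminescence after 10 minutes with Amplite reagent.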
An asterisk follows results filed as active; ? = inconclusive; . = no result shown; [ ] = another dose, or the depositor's remark. Sampled rows, rich in hits. Any-hit rate of the full collection: about 7.5%. Calls follow the shape of the dose curve; as a rule, active = well fitted curve in the direction sought with a large enough effect; inconclusive = small, poorly fitted or top-dose-only effect, or another doubt; inactive = no such curve, though single readings can be large; an effect the other way counts as inactive or inconclusive. Potency is read from the fitted curve at half-maximal effect.

SMILES	SMN2 splice enh	FLuc counter	Luc counter	NPC1 prom act	ELG1 genotox	Rab9 prom act
Cc1ccc(O)c(C=Nc2ccc3[nH]ncc3c2)c1	23%	19µM*	-3%	5%	-3%	-6%
CC1=NOC(=O)/C1=C\c1ccc(-c2cccc(Cl)c2)o1	-50%	11µM*	-5%	-13%	-13%	-10%
NS(=O)(=O)c1ccc(CCNC(=O)c2cc(-c3ccc(Br)cc3)nc3ccccc23)cc1	11%	?	-2%	-8%	-9%	-1%
O=C(NCc1ccccc1Cl)c1ccc(CSc2nc3ccncc3[nH]2)cc1	.	-11%	.	-2%	-9%	-2%
Cc1ccc(NC(=O)COc2cccc(C)c2C)cc1S(=O)(=O)N1CCCCCC1	.	2%	.	-1%	?	-5%
COc1ccccc1/C=C/C(=O)/C=C/c1ccccc1O	.	3.4µM*	.	-37%	-15%	-42%
CC(=O)c1cnc2cc(-c3ccc(Cl)cc3)nn2c1C	.	2.7µM*	-2%	4.5µM*	?	3.5µM*
Cc1ccc2cc3cc(C(=O)N4CCN(c5ccc(Cl)cc5)CC4)oc3nc2c1	0%	1%	.	.	.	.
CCc1ccc(/C=C2/Sc3ccccc3N(CC(=O)NCCCN3CCOCC3)C2=O)cc1	.	19µM*	.	-1%	7%	-2%
CC(C)(C)c1ccc(OCC(=O)Nc2ccncc2)cc1	.	6µM*	.	-2%	-6%	1%
COC(=O)c1ccc(N2NC(=O)/C(=C/c3ccc(OC)c(OC)c3)C2=O)cc1	.	?	.	1%	0%	-2%
CSc1ccc(/C=C/C(=O)c2ccc(NC(=O)Cc3ccccc3)cc2)cc1	-10%	12µM*	-1%	0%	-4%	4%
COC(=O)c1ccccc1NC(=O)c1nc(-c2ccc(Cl)cc2)n2c1CCCCC2	.	-6%	.	.	.	.
COc1ccc(/C=C2\CCc3ccccc3C2=O)cc1OC	-25%	5.4µM*	-6%	2%	17%	4%
O=C(CSc1n[nH]c(-c2ccccc2)n1)NCCc1ccccc1	.	-16%	.	.	.	.
CC(=O)Cn1nnc2sc(-c3ccccc3)cc2c1=O	14µM*	?	-2%	?	?	?
O=C(NCCCO)C(=O)NCC(c1ccc2c(c1)OCO2)N1CCOCC1 (stereo not drawn)	.	-5%	.	.	.	.
O=C(c1ccc(Br)s1)N(Cc1cccnc1)c1nc2ccc(F)cc2s1	.	-7%	.	.	.	.
NC(=O)Cn1nnc(-c2ccc(NC(=O)c3ccc(F)cc3)cc2)n1	14µM*	?	-1%	?	?	?
CCc1c(O)nc(SCC(=O)Nc2nc3ccccc3s2)n(-c2ccc(C)cc2)c1=O	.	21µM*	.	20%	17%	16%
CCOC(=O)c1sc(NC(=O)Nc2ccccc2F)nc1C	-59%	0.17µM*	-7%	?	0.26µM*	0.45µM*
Clc1ccc(OCCn2cnc3ccccc32)c(Cl)c1	21%	27µM*	-1%	?	?	?
Cc1ccc(-c2nc(SCC(=O)N(C)c3c(N)n(Cc4ccccc4)c(=O)[nH]c3=O)n[nH]2)cc1	.	-18%	.	1%	5%	3%
CCC(=O)N1CCc2cc(S(=O)(=O)NC(CC(C)C)C(=O)NCCc3ccccc3)ccc21 (stereo not drawn)	5%	-4%	.	.	.	.
Cc1noc(C)c1C(=O)N1CCC2(CCN(Cc3nccs3)CC2)CC1	-1%	.	0%	.	.	.
SMILES	SMN2 splice enh	FLuc counter	Luc counter	NPC1 prom act	ELG1 genotox	Rab9 prom act
COc1ccc(Cc2nc3c4cnn(-c5ccccc5F)c4ncn3n2)cc1	3%	?	.	.	.	.
O=C(NC(=S)Nc1ccc2c(c1)OCCO2)c1cccc(Br)c1	13µM*	11µM*	0%	3.2µM*	?	3.2µM*
O=C(Cn1nnc(-c2ccccc2Cl)n1)N1CCCCC1	.	17µM*	.	?	?	4µM*
COc1ccc(NC(=O)c2ccccc2NC(=O)CSc2ccc(C)cc2)cc1	-15%	0%	-1%	20%	?	?
COc1ccc(Nc2nc3c(S(=O)(=O)c4ccccc4)nnn3c3ccsc23)cc1OC	.	-6%	.	.	.	.
CN(C(=O)c1cccnc1)c1nnc(-c2ccccn2)s1	.	19µM*	-2%	?	?	?
COc1ccc(CNc2nc3c(-c4cccc(C)c4)nnn3c3ccccc23)cc1	3%	-2%	.	.	.	.
CCN(CC(=O)Nc1ccc(OC)cc1)CC(=O)Nc1ccc2c(c1)OCO2	.	3%	.	-3%	0%	1%
CCCn1c(=N)c(C(=O)NC(C)c2ccccc2)cc2c(=O)n3ccccc3nc21 (stereo not drawn)	.	-1%	.	.	.	.
O=c1cnn(-c2ccccc2)c(-c2ccccc2)c1	-8%	11µM*	-2%	27%	-7%	5%
CCC1CCc2c(sc(NC(=O)C3c4ccccc4Oc4ccccc43)c2C#N)C1 (stereo not drawn)	-11%	4%	.	.	.	.
COc1cc(/C=C/C(=O)c2cccc([N+](=O)[O-])c2)cc(OC)c1OC	5%	-1%	1%	-2%	-8%	-7%
O=C(NCc1ccc(Cl)cc1)C1CCN(c2nn3cc(-c4ccc(F)cc4)nc3s2)CC1	.	-6%	.	.	.	.
CCCOc1ccc(N2C(=O)CC(SCCN)C2=O)cc1 (stereo not drawn)	13µM*	12µM*	-8%	4µM*	?	2.2µM*
COc1ccc(Cl)cc1NC(=O)c1cc(-c2ccc3c(c2)OCO3)on1	-3%	-2%	.	.	.	.
Cc1ccc2cc(CCNC(=O)CCCc3ccccc3)c(=O)[nH]c2c1	.	-1%	.	1%	0%	-3%
CCOC(=O)C1CCCN(C(=O)c2cnn3c(C(F)(F)F)cc(-c4ccccc4)nc23)C1 (stereo not drawn)	6%	-1%	0%	-2%	-4%	-3%
O=C(Nc1cccc(Oc2ccc(C(=O)O)c(C(=O)O)c2)c1)c1ccc(-c2ccccc2)cc1	.	1.7µM*	.	1%	-2%	-4%
C=CCn1c(-c2ccc(OC)cc2)nc2nc3ccccc3nc21	10µM*	?	-5%	1%	14%	-1%
CCCOc1ccc(NC(=O)CC2C(=O)N(c3ccc(C)cc3)C(=O)N2Cc2cccc(OC)c2)cc1 (stereo not drawn)	.	-1%	.	.	.	.
Cc1cc2nc(-c3ccc(OCc4ccccc4)cc3)cc(C(F)(F)F)n2n1	-2%	-1%	.	.	.	.
COc1ccccc1NC(=O)C(=O)c1cn(CC(=O)N2CCOCC2)c2ccccc12	.	4.8µM*	.	?	?	?
COc1ccc(-c2cc(-c3cccs3)c(C#N)c(SCC(=O)NCc3ccco3)n2)cc1	13%	12µM*	-7%	-20%	?	-13%
O=C(C1CCN(S(=O)(=O)Cc2ccccc2)CC1)N1CCN(c2cccc(Cl)c2)CC1	.	-1%	.	.	.	.
CC(C)(C)NC(=O)c1oc2ccccc2c1NC(=O)c1ccc(F)cc1	.	1%	.	.	.	.
